Screening data deposited in PubChem BioAssay by National Center for Advancing Translational Sciences (NCATS).
SMN2 splice enh – qHTS Assay for Enhancers of SMN2 Splice Variant Expression; HEK293 SMN2-luciferase splicing reporter, luminescence, 30-36 h; Potency, µM (doses to about 46.1 µM), most hits filed as activators; 210,000 compounds, 2.8% hits; AID 1458, 2008; also: nearly all actives have a fitted effect of over 55% in size
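HEK293 cells carry an SMN2 minigene-luciferase reporter in which exon 7 inclusion puts luciferase in frame. Cells were seeded at 2000 cells/well, attached for 10-12 hours, then exposed to compounds for 30-36 hours at 37C before ONE-Glo luminescence.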
Luc counter – Counterscreen for Luciferase (Kinase-Glo TM) Inhibition; AID 1379, 2008; Potency, µM (series often up to 38.3 µM), usual class: inhibitors; 200,000 compounds, 0.28% hits; Kinase-Glo luciferase, ATP luminescence, 8 min; also: nearly all actives have a fitted effect of over 60% in size
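Kinase-Glo luciferase light output from ATP and luciferin was measured with 10 uM ATP, within the enzyme's linear range. Buffer: 50 mM imidazole pH 7.2, 50 mM KCl, 7 mM MgCl2, 0.01% Tween 20, 0.05% BSA; luminescence read after 8 min at ambient temperature.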
Rab9 promoter act – qHTS Assay for Rab9 Promoter Activators; Potency, µM (highest dose often 9.22 µM), hits mostly activators; AID 485297, 2010; Huh7 Rab9 promoter-luciferase reporter, luminescence, 24 h; 320,000 compounds, 2.8% hits; also: nearly all actives have a fitted effect of over 60% in size
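Steps: seed 1500 Huh7 Rab9-luc cells per well, rest 2 h at 37 °C; add compound in DMSO; incubate 24 h; add luciferase reagent, 10 min ambient; read luminescence.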
FLuc counter – qHTS profiling assay for firefly luciferase inhibitor/activator using purifed enzyme and Km concentrations of substrates (counterscreen for miR-21 project); purified FLuc, Km substrates, luminescence inhibition; Potency, µM (doses to about 57.5 µM), usual class: inhibitors; 360,000 compounds, 6.9% hits; AID 588342, 2011; also: nearly all actives have a fitted effect of over 55% in size
Target sequence (P08659 whole entry, looked up): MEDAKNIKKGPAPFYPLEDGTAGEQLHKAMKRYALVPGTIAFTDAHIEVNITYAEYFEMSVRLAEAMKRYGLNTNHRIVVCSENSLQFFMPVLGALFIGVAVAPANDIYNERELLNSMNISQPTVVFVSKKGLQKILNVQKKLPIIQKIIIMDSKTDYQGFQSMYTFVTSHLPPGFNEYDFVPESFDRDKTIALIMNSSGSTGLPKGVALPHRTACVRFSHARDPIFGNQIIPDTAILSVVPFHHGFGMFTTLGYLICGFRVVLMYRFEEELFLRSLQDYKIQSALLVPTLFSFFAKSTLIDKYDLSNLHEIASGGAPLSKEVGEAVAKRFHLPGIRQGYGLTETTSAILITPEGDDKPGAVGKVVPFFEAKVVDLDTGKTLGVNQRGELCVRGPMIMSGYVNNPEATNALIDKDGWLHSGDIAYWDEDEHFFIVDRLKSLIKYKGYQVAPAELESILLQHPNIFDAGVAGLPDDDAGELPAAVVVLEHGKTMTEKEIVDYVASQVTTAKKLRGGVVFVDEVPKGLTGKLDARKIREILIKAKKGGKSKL
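Biochemical qHTS of compounds, final roughly 60 µM downward over six points, against 10 nM purified firefly luciferase using Km concentrations of substrates (10 uM D-luciferin, 10 uM ATP) in Tris acetate pH 7.5 buffer; luminescence output.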
ELG1 genotox – qHTS screen for small molecules that induce genotoxicity in human embryonic kidney (HEK293T) cells expressing luciferase-tagged ELG1; HEK293T ELG1-luciferase reporter, luminescence, 16 h; Potency, µM (highest dose often 46 µM), hits mostly activators; 330,000 compounds, 1.3% hits; AID 504466, 2011; also: nearly all actives have a fitted effect of over 60% in size
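Screening used a luciferase reporter fused to human ELG1 in HEK293T cells. Luminescence was read on a CCD plate imager after 16 hr exposure and 30 min ONE-Glo incubation.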
NPC1 promoter act – qHTS Assay for NPC1 Promoter Activators. Huh7 NPC1 promoter luciferase reporter, 24 h. 320,000 compounds, 2.4% hits. Potency, µM (top dose mostly 9.22 µM), hits mostly activators. AID 485313, 2010; also: nearly all actives have a fitted effect of over 60% in size
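Readout is luciferase luminescence, reflecting NPC1 promoter activation in stably transfected Huh7 cells after 24 h compound exposure at 37 °C in reduced-serum medium with 10% FBS.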
Numbers stand for hits; n = inactive; u = inconclusive; x = no result given. Only some compounds are listed: those with a hit (about 7.5% of all), similar ones and a draw of the others. Calls follow the shape of the dose curve; as a rule, active = well fitted curve in the direction sought with a large enough effect; inconclusive = small, poorly fitted or top-dose-only effect, or another doubt; inactive = no such curve, though single readings can be large; an effect the other way counts as inactive or inconclusive.

SMILES	SMN2 splice enh	Luc counter	Rab9 promoter act	FLuc counter	ELG1 genotox	NPC1 promoter act
Cc1coc2cc3oc(=O)c(CC(=O)N4CCCCC4)c(C)c3cc12	n	x	x	n	x	x
CC(C)c1cc(C(=O)Nc2cccc(C(F)(F)F)c2)no1	n	n	n	15µM	u	n
Cc1cc(=O)oc2cc(NC(=O)c3ccccc3Cl)ccc12	x	x	3.55µM	10.7µM	14.6µM	3.16µM
Cc1sc(N)nc1-c1ccc2c(c1)OCCO2	x	x	n	u	n	n
Cc1nc(C)c(-c2csc(Nc3ncccc3C)n2)s1	x	x	1.3µM	6.7µM	u	2.5µM
C=CCN1C(=O)c2ccc(C(=O)N(CC)CC(=O)Nc3ccc(OC)cc3)cc2C1=O	x	x	n	n	n	n
CCOc1cccc(/C=N/NC(=O)c2cccnc2)c1O	x	x	n	19µM	u	n
Nc1ccc(/C=C/C(=O)c2cccs2)cc1	x	n	3.5µM	1.3µM	u	4µM
CCOC(=O)COc1ncn(-c2ccccc2)n1	n	n	n	n	n	n
O=C(CN1CCN(C(=O)c2ccc(-c3nc4ccccc4s3)o2)CC1)Nc1ccccc1Cl	x	x	n	u	n	n
CC(C)C(NC(=S)Nc1ccccc1)C(=O)O (stereo not drawn)	3.2µM	n	n	n	n	n
O=C(/C=C/c1ccccc1F)c1cccc([N+](=O)[O-])c1	n	n	n	12µM	u	n
Clc1ccc(-c2nc3ccccn3c2CN2CCCCC2)cc1	n	n	n	u	n	n
CN1CCN(CCc2nc3cc(NC(=O)c4ccco4)ccc3n2C)CC1	x	x	n	n	n	n
COCCn1c(=S)[nH]c2sc3c(c2c1=O)CCC(C)C3 (stereo not drawn)	x	x	n	17µM	n	n
COc1cccc(NC(=S)N2CCN(Cc3ccccc3)CC2)c1	n	n	n	n	n	n
CCOc1ccc(NC(=O)Nc2ccc3nccnc3c2)cc1	n	n	n	19µM	n	n
COc1ccc(CN2CCN(C(=O)c3c(-c4ccccc4)noc3C)CC2)cc1F	x	x	n	n	n	n
COc1ccc(-c2c(NC(=O)c3ccco3)oc3c(C)cccc3c2=O)cc1OC	x	x	n	n	n	n
Cc1ccc(C(=O)Nc2sc(C)c(-c3ccccc3)c2C(N)=O)cc1[N+](=O)[O-]	n	n	n	3.38µM	2.91µM	n
Cc1ccsc1/C=N/n1c(-c2ccccn2)n[nH]c1=S	n	n	n	n	n	n
COc1ccc(-c2cc3nc(C)n(N)c(=O)c3s2)cc1	x	x	0.0032µM	0.0757µM	u	0.0794µM
O=c1oc2c(O)cccc2cc1-c1nc2ccccc2[nH]1	x	x	0.79µM	0.67µM	u	0.56µM
CCCOc1ncnc2c1[nH]c1ccc(C)cc12	x	x	u	1.2µM	u	2.82µM
O=C(CSc1ccccc1)Nc1ccccc1C(=O)O	n	n	x	21µM	x	x
SMILES	SMN2 splice enh	Luc counter	Rab9 promoter act	FLuc counter	ELG1 genotox	NPC1 promoter act
S=C(Nc1ccc2nsnc2c1)N1CCCC1	x	n	n	u	n	n
Cc1nnc(N2CCN(c3cccc(C(F)(F)F)c3)CC2)c2c1nnn2Cc1ccccc1	n	x	x	n	x	x
COc1ccc(NC(=O)CCCc2ccccc2)cc1OC	x	x	3.98µM	u	18.3µM	3.55µM
CN(C(=O)/C=C/c1ccc2c(c1)OCO2)c1ccccc1	u	n	u	u	n	u
O=C(Nc1nc2c(F)cc(F)cc2s1)c1ccc2c(c1)OCCO2	x	x	0.32µM	0.6µM	x	0.79µM
O=C(CN1CCN(S(=O)(=O)c2ccccc2)CC1)Nc1ccc2c(c1)CCC2	n	n	n	n	n	n
O=C(CC(=O)Nc1cccc(F)c1)Nc1cccc(F)c1	x	x	n	n	n	n
CCC1=Nc2cc(C(=O)NC3CCCC3)ccc2Sc2ccc(Br)cc21	n	x	x	n	x	x
COc1ccc(-c2[nH]nc3nc(-c4cc(OC)c(OC)c(OC)c4)cc(C(=O)O)c23)cc1	x	x	x	2.7µM	x	x
Cc1nnc(N/N=C\c2ccc(-c3cccc(C(=O)O)c3)o2)n1N	n	n	u	10.7µM	n	n
Fc1cccc2sc(Nc3nc4ccccc4s3)nc12	10µM	n	u	u	u	u
CN1CCN(C(=O)c2nc3ccc(Cl)cc3[nH]2)CC1	n	n	x	x	x	x
O=C(Cc1ccccc1)NNC(=O)c1ccc(NC(=O)c2ccccc2)cc1	n	n	n	n	u	n
COC(=O)c1ccc(COc2ccccc2/C=N/Nc2cccc(C(=O)O)c2)cc1	x	n	u	u	u	u
Cc1ccc(NC(=O)Nc2cccc(Cl)c2)c(C(=O)O)c1	n	n	n	12µM	n	n
CCn1c(CSc2nc3ccccc3s2)nc2ccccc21	n	n	n	24µM	n	n
CCCCCCCCCCS(=O)(=O)N/N=C/c1ccc(O)cc1	n	n	n	n	n	n
C/C(NC(=O)c1ccccc1)=C1/C(=O)CC2C1C2(C)C (stereo not drawn)	n	n	u	15.1µM	u	n
CC(C)(CO)NC(=O)CCCOc1ccc(Cl)cc1Cl	10µM	n	u	u	11.2µM	u
CC(C)c1nn2c(=O)cc(COC(=O)c3cccc(NC(=O)COc4ccc(F)cc4)c3)nc2s1	x	x	x	n	x	x
CCC/C(C(=O)NCCO)=C1/c2ccccc2C(=O)N1c1ccccc1	x	x	x	x	n	x
COc1ncnc2c1cnn2-c1ccccc1	n	n	x	u	x	x
O=C(Nc1cccc(F)c1)c1c(F)c(F)c(F)c(F)c1F	n	n	n	n	n	n
O=C(c1ccc(-c2ccccc2Cl)o1)N1CCN(S(=O)(=O)c2cccs2)CC1	x	x	u	10.7µM	n	u
COc1ccccc1NC(=O)CSc1nnc(C)s1	x	x	n	n	n	n
CCCC(=O)Nc1nnc(-c2ccc3c(c2)OCCO3)o1	u	n	n	15µM	n	n
COc1ccccc1N1CCN(S(=O)(=O)c2ccc3c(c2)n(C)c(=O)n3C)CC1	x	n	n	n	n	n
O=C(c1ccccc1-c1nc(-c2ccccc2)no1)N1CCCC1	u	n	n	27µM	n	n
CC(C)c1ccc2[nH]c3nc(SCC(=O)N4CCOCC4)nnc3c2c1	u	n	n	6.7µM	n	n
